PubChem BioAssay (NCATS)
Inconclusive results are not listed. Entries that show only a call come without a potency. A number with no mark means an inactive call. Calls of active or inactive are those of the source. Unless noted, calls follow the shape of the full dose curve.

Key:
[1] = target: Androgen receptor (Homo sapiens) (UniProt P10275); experiment: qHTS assay for small molecule antagonists of androgen receptor signaling (AID 588516; active = well fitted curve in the direction sought with a large enough effect in the signal ratio, with a control signal flat, not every such curve was filed as active; the % refers to the signal ratio)
Androgen receptor (Homo sapiens), sequence (P10275 whole entry, looked up): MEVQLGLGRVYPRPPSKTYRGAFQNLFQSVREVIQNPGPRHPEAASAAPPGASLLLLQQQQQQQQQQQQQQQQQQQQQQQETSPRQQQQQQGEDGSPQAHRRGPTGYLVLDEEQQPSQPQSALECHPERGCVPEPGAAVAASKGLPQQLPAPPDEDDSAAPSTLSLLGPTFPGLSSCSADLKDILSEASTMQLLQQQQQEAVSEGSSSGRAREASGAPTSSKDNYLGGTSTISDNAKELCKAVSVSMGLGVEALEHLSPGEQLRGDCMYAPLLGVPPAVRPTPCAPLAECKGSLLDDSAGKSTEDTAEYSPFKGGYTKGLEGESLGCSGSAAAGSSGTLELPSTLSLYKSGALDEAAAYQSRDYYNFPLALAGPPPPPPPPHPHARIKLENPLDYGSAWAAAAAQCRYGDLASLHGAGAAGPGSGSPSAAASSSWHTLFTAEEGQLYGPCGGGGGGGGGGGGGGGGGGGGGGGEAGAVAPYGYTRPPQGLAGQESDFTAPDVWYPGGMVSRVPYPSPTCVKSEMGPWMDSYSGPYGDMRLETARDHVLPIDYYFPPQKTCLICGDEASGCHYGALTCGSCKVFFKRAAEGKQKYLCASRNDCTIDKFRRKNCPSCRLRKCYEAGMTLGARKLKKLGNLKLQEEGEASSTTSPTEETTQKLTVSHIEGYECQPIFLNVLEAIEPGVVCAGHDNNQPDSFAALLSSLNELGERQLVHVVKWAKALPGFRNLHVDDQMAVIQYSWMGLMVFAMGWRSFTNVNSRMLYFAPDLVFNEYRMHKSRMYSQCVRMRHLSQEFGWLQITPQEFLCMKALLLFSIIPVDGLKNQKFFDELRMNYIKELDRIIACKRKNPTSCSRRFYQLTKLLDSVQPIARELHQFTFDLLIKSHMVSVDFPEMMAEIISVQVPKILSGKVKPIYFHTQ
How it was run: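 Antagonist-mode qHTS: inhibition of R1881 (10 nM)-driven beta-lactamase expression in GripTite HEK 293 cells is measured after 16 h; values are Hill-derived IC50s normalized between R1881 and DMSO wells.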

[2] = target: Bile acid receptor (Homo sapiens) (UniProt Q96RI1); experiment: qHTS assay for small molecule antagonists of farnesoid X receptor signaling (AID 588526)
Bile acid receptor (Homo sapiens), sequence (Q96RI1 whole entry, looked up): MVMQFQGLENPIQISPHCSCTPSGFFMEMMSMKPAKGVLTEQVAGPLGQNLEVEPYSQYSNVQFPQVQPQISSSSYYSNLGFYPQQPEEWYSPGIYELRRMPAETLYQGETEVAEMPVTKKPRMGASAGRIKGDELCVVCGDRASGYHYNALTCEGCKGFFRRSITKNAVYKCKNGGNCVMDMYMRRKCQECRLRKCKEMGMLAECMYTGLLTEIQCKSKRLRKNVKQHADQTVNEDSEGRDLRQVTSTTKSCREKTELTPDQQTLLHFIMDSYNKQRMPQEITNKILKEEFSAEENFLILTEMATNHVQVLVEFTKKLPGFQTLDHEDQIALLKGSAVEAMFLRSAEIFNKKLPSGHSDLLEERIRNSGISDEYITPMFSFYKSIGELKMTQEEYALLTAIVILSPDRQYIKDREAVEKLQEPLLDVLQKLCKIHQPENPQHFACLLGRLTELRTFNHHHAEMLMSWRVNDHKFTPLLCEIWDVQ
How it was run: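 Beta-lactamase reporter antagonist mode: HEK293T FXR-UAS-bla cells, titrated compound, CDCA stimulation, 16 h 37 C, CCF4 dye 2 h RT. Data normalized to CDCA 50 uM and DMSO; Hill-fit IC50.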

[3] = target: Glucocorticoid receptor (Homo sapiens) (UniProt P04150); experiment: qHTS assay for small molecule agonists of glucocorticoid receptor signaling (AID 588532; active = well fitted curve in the direction sought with a large enough effect in the signal ratio, with a control signal flat; the % refers to the signal ratio); settings: HeLa MMTV-bla, beta-lactamase ratio, agonist, 18 h; hits give high values; percent of dexamethasone control, DMSO zero
Glucocorticoid receptor (Homo sapiens), sequence (P04150 whole entry, looked up): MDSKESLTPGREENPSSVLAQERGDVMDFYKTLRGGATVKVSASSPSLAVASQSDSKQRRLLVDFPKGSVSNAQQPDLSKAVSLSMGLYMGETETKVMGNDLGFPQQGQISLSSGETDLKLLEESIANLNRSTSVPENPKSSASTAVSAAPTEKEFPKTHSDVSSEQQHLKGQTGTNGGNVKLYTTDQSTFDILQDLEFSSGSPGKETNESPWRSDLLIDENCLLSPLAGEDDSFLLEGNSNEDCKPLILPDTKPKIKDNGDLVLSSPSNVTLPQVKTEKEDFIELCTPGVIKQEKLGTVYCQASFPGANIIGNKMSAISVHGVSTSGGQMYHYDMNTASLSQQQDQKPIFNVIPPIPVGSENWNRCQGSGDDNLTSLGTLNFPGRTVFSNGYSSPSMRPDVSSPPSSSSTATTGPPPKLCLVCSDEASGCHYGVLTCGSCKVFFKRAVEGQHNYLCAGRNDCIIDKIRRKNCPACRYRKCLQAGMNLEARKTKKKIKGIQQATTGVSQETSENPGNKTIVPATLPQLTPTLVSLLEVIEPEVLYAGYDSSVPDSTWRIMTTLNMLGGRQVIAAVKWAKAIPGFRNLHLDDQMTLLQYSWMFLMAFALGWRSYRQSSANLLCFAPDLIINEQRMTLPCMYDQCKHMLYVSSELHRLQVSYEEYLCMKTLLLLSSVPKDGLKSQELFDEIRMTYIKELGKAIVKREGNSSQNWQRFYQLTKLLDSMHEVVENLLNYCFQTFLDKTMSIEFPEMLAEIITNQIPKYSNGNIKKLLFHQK
How it was run: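 Quantitative HTS using CellSensor MMTV-bla HeLa cells in charcoal/dextran-treated serum; compounds tested up to 92 uM. After 18 h at 37 C, CCF4 dye reported reporter induction.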

[4] = target: Glucocorticoid receptor (Homo sapiens) (UniProt P04150); experiment: qHTS assay for small molecule antagonists of glucocorticoid receptor signaling (AID 588533; active = well fitted inhibition curve with a large enough effect in the signal ratio, with a control signal flat, not every such curve was filed as active; the % refers to the signal ratio;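 also: cells stimulated with 2 nM dexamethasone as agonist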)
How it was run: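 Antagonist-mode qHTS: compound titrations added to GRE-bla HeLa cells, then dexamethasone 2 nM final; 18 h, 37 C. CCF4 FRET fluorescence normalized to dexamethasone and DMSO; IC50 from Hill fit.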

[5] = target: Peroxisome proliferator-activated receptor gamma (Homo sapiens) (UniProt P37231); experiment: qHTS assay for small molecule agonists of peroxisome proliferator-activated receptor gamma signaling (AID 588536; active = well fitted curve in the direction sought with a large enough effect in the signal ratio, with a control signal flat, not every such curve was filed as active; the % refers to the signal ratio)
Peroxisome proliferator-activated receptor gamma (Homo sapiens), sequence (P37231 whole entry, looked up): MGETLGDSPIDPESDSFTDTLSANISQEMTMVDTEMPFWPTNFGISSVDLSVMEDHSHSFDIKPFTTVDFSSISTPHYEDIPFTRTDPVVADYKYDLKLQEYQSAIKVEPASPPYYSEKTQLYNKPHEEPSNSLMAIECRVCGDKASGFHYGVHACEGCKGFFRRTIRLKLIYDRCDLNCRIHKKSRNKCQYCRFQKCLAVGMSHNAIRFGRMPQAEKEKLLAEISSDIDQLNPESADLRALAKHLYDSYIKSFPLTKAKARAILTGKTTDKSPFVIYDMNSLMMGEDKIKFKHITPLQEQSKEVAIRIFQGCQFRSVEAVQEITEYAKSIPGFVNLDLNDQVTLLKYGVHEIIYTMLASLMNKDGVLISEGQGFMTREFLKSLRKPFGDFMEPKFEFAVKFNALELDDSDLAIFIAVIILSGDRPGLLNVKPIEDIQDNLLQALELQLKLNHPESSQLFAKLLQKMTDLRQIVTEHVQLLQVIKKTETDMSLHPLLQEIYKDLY
How it was run: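 Using GeneBLAzer HEK293 cells, response was quantified by CCF4 fluorescence and normalized between basal DMSO (0%) and rosiglitazone 2 uM (100%); curves yielded half-maximal stimulation concentration and efficacy.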

[6] = target: Vitamin D3 receptor (Homo sapiens) (UniProt P11473); experiment: qHTS assay for small molecule antagonists of vitamin D receptor signaling (AID 588541);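 also: receptor activated by calcitriol during compound treatment; series mostly up to about 77 µM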
Vitamin D3 receptor (Homo sapiens), sequence (P11473 whole entry, looked up): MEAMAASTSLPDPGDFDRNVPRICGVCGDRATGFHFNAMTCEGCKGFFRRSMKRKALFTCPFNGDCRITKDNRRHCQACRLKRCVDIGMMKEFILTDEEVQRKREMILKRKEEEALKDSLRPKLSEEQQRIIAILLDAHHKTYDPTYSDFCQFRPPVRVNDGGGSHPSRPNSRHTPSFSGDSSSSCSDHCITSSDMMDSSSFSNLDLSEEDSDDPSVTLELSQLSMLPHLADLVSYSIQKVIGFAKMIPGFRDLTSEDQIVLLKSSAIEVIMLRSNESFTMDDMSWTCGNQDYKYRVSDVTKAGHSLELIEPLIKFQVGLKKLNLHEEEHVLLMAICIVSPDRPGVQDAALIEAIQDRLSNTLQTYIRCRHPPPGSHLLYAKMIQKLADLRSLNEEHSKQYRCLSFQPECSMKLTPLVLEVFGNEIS
How it was run: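 Antagonist-mode beta-lactamase reporter assay: HEK293T VDR-UAS-bla cells were exposed to titrated compound alongside 1-alpha,25-dihydroxyvitamin D3 at 3 nM final for 16 h. Values were normalized to the 50 nM agonist control and DMSO basal, with IC50 and efficacy from Hill equation fits.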

[7] = target: Thyroid hormone receptor beta (Homo sapiens) (UniProt P10828); experiment: qHTS assay for small molecule agonists of thyroid hormone receptor beta signaling (AID 588545)
Thyroid hormone receptor beta (Homo sapiens), sequence (P10828 whole entry, looked up): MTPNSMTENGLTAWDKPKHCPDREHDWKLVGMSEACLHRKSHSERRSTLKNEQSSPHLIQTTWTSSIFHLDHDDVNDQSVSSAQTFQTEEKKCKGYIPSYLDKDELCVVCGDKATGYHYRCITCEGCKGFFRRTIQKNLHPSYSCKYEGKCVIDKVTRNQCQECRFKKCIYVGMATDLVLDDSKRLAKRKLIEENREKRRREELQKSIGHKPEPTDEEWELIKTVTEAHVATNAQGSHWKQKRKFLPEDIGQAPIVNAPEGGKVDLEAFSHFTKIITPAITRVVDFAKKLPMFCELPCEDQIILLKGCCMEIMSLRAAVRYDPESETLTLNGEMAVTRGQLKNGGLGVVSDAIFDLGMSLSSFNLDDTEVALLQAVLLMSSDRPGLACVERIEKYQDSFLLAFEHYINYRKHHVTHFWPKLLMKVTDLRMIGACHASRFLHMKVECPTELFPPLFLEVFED
How it was run: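 Compounds were tested as agonists in TR-UAS-bla-GripTite HEK 293 cells. After 18 hrs at 37 C, CCF4 substrate was added and fluorescence read after 2 hrs at room temperature.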

[8] = target: Thyroid hormone receptor beta (Homo sapiens) (UniProt P10828); experiment: qHTS assay for small molecule antagonists of thyroid hormone receptor beta signaling (AID 588547; active = well fitted inhibition curve with a large enough effect in the signal ratio, with a control signal flat, not every such curve was filed as active; the % refers to the signal ratio;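 also: cells stimulated with 0.4 nM T3 agonist during compound exposure; series mostly up to about 77 µM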); settings: TR-UAS-bla HEK293, beta-lactamase ratio, antagonist mode, 18 h
How it was run: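 Inhibition of T3-driven (0.4nM final) beta-lactamase reporter activity was measured over 0.59 nM to 92 uM compound after 18 h at 37 C. The cells were GripTite HEK293 TR-UAS-bla in charcoal/dextran-stripped serum, with CCF4 ratio read-out and IC50 from Hill fits.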

[9] = qHTS assay for small molecule agonists of the antioxidant response element (ARE) signaling pathway (AID 651741; active = well fitted activation curve with a large enough effect in the signal ratio; the % refers to the signal ratio; also: potency is read from the fitted curve at half-maximal effect)
How it was run: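 Agonist activity is measured as ARE-driven beta-lactamase expression in a stable HepG2 reporter line, using 16 h compound treatment at 37 C and a FRET substrate fluorescence readout after 2 h.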

[10] = qHTS assay for small molecule agonists of the antioxidant response element (ARE) signaling pathway measured by Nrf2-dependant transcriptional activity (AID 720636; active = well fitted activation curve with a large enough effect in the repeat runs)
How it was run: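 ARE-luc HepG2 cells carrying an Nrf2-responsive luciferase reporter were plated in medium with 1% dialyzed FBS, left 6 hr at 37 C to attach, then exposed to compound for 16 hr. Luciferase luminescence was read after ONE-Glo addition.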

[11] = target: Peroxisome proliferator-activated receptor gamma (Homo sapiens) (UniProt P37231); experiment: qHTS assay for small molecule antagonists of peroxisome proliferator-activated receptor gamma signaling (AID 588537; active = well fitted inhibition curve with a large enough effect in the signal ratio, with a control signal flat, not every such curve was filed as active; the % refers to the signal ratio;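 also: reporter cells co-stimulated with 50 nM rosiglitazone agonist during compound treatment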)
How it was run: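 Cell-based beta-lactamase assay; GW9662 served as the antagonist control. Stimulation used rosiglitazone, final 50 nM, 16 h, 37 C.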

[12] = target: Androgen receptor (Homo sapiens) (UniProt P10275); experiment: qHTS assay for small molecule agonists of androgen receptor signaling (AID 588515; active = well fitted curve in the direction sought with a large enough effect in the signal ratio, with a control signal flat; the % refers to the signal ratio); settings: AR-UAS-bla HEK293, beta-lactamase ratio, agonist 16 h; activation: hits give high values
How it was run: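 Stimulation of an AR-responsive β-lactamase reporter in GripTite HEK293 cells was measured after 16 h compound exposure at 37 °C, via CCF4 fluorescence after 2 h RT. EC50 from Hill fits, normalized to R1881 at 30 nM.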

SMILES | outcome [1] | Potency [2] | activation [3] [%] | Potency [4] | outcome [5] | Potency [6] | Potency [7] | activity change % (negative = inhibition) [8] [%] | Potency [9] | Potency [10] | Potency [11] | activation [12] [%]
C=Cc1ccccc1Br | inactive | inactive | -5.73 | inactive | inactive | inactive | inactive | -5.89 | inactive | inactive | – | –
CCCCCCCCCCCCCc1ccccc1 | – | inactive | -7.21 | inactive | inactive | inactive | – | 11.3 | inactive | inactive | inactive | –
CCC(=O)OCCc1ccccc1 | – | inactive | -12.1 | inactive | inactive | inactive | inactive | -6.7 | inactive | inactive | – | –
NCCCCCCCCCCCC(=O)O | inactive | inactive | 8.75 | inactive | inactive | inactive | inactive | 11.2 | inactive | inactive | inactive | –
CNc1nc(=O)n(C2CCC(O)CC2)c(=O)n1C (stereo unspecified) | inactive | inactive | 2.82 | inactive | inactive | inactive | inactive | -13.9 | – | – | inactive | –
CCCCCCCCCC(C)=O | inactive | – | -12.1 | inactive | inactive | – | inactive | -10.7 | inactive | inactive | inactive | -3.13
CCC/C(=N\OCC)C1=C(O)CC(O)(CC(C)S(=O)(=O)CC)CC1=O (stereo unspecified) | inactive | – | -6.04 | inactive | inactive | inactive | inactive | – | 54.5 µM (active) | inactive | inactive | -4
CC(C)OC(=O)c1ccccc1C(=O)OC(C)C | – | inactive | -6.71 | inactive | inactive | inactive | – | – | – | inactive | inactive | –
O=c1[nH]c(=O)c2[nH]cnc2[nH]1 | inactive | – | 3.26 | inactive | inactive | inactive | – | 11.6 | inactive | inactive | inactive | 2.45
Cn1c(=O)[nH]c(=O)n(C2CCC(O)CC2)c1=O (stereo unspecified) | inactive | – | -2.18 | inactive | – | – | inactive | 3.03 | – | inactive | inactive | 1.63
CCCCCCCCCCCO | – | inactive | – | – | inactive | – | inactive | 9.58 | – | inactive | – | –
CC1(C)[C@@H](C=C(Cl)Cl)[C@@H]1C(=O)OCc1cccc(Oc2ccccc2)c1 | inactive | – | – | inactive | – | inactive | – | 5.01 | – | inactive | – | -22.2
CCCCCCCCCCCCCCO | – | – | – | – | inactive | inactive | inactive | 8.79 | inactive | inactive | – | –
Brc1ccc(Br)c(Br)c1 | – | – | – | – | inactive | inactive | – | -13.9 | inactive | inactive | inactive | –
CCc1cccc(C)c1N(C(=O)CS(=O)(=O)O)[C@@H](C)COC | inactive | inactive | -18.8 | inactive | inactive | inactive | – | -18.4 | inactive | inactive | inactive | -2.5
Fc1ccc(Br)cc1 | – | – | 9.16 | inactive | – | – | – | – | – | inactive | inactive | –
OCCOCCOCCOCCO | – | – | -2.94 | inactive | – | inactive | inactive | – | inactive | – | – | –
